Test results as given in PubChem BioAssay (EPA / NIEHS).
Results filed as inconclusive are left out. Activity calls are given as the source filed them. The calls were made as follows, unless noted: active = hit-call score of the fitted dose curve at least 0.9, where 1 is the maximum; inconclusive = response in the unintended direction; inactive = score below 0.9.

How the values were obtained:
[1] = ATG_TCF_b_cat_CIS: Attagene CIS-FACTORIAL HepG2 Assay for human T-Cell-Factor with beta-catenin (TCF/b-cat) (AID 2282965; active = hit-call score of the fitted dose curve at least 0.9, where 1 is the maximum; inactive = score below 0.9); settings: HepG2 TCF/beta-catenin cis-reporter transcription, actives raise or lower the signal
Summary of the method: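 Endogenous TCF/LEF activity read as reporter transcript level via RT-PCR and capillary electrophoresis fluorescence in transfected HepG2, 24 h exposure; gain or loss of signal fitted against DMSO controls.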

[2] = ATG_TAL_CIS: Attagene CIS-FACTORIAL HepG2 Assay for human TAL Basal Promoter (AID 2282966; active = hit-call score of the fitted dose curve at least 0.9, where 1 is the maximum; inactive = score below 0.9;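 also: background control endpoint measuring basal TAL promoter reporter mRNA not a specific factor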); settings: HepG2 Attagene cis-factorial TAL promoter reporter; actives raise or lower the signal
Summary of the method: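 Transiently transfected HepG2 (cis-regulated reporter units), 24 h treatment, mRNA read by fluorescent CE after RT-PCR; bidirectional fit, DMSO baseline.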

[3] = molecular target: X-box-binding protein 1 (Homo sapiens) (UniProt P17861); assay: ATG_Xbp1_CIS: Attagene CIS-FACTORIAL HepG2 Assay for human X-box Binding Protein 1 (XBP1) (AID 2282972; active = hit-call score of the fitted dose curve at least 0.9, where 1 is the maximum; inactive = score below 0.9); settings: HepG2 XBP1 cis-element reporter, Attagene multiplex; actives raise or lower the signal
X-box-binding protein 1 (Homo sapiens), sequence (P17861 whole entry, looked up): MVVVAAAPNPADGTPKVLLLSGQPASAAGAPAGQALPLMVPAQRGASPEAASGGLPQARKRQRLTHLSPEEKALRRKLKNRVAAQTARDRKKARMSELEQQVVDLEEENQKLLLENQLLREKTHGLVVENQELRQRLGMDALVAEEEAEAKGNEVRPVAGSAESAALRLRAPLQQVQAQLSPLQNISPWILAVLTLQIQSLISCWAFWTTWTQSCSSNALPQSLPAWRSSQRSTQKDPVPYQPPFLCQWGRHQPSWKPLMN
Summary of the method: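 Reporter transcripts were quantified by RT-PCR with fluorescent primer extension and capillary electrophoresis after 24 h chemical exposure. Cells: transiently transfected HepG2 carrying cis-regulated reporter constructs; data fitted bidirectionally relative to DMSO.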

[4] = ATG_M_19_TRANS: Attagene TRANS-FACTORIAL HepG2 Assay for M19 Transcription Factor (Internal Marker) (AID 2282974); settings: HepG2 Attagene TRANS-FACTORIAL M19 internal marker reporter
Summary of the method: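 Gain-of-signal in reporter mRNA, relative to DMSO, was scored from capillary electrophoresis fluorescence. HepG2 cells carried transiently transfected multiple reporter transcription units and were incubated with test chemicals for 24 h.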

[5] = molecular target: Hepatocyte nuclear factor 4-alpha (Homo sapiens) (UniProt P41235); assay: ATG_HNF4a_TRANS: Attagene TRANS-FACTORIAL HepG2 Assay for human Hepatocyte Nuclear Factor 4 alpha (HNF4a) (AID 2282982); settings: HepG2 HNF4a transactivation reporter, mRNA readout
Hepatocyte nuclear factor 4-alpha (Homo sapiens), sequence (P41235 whole entry, looked up): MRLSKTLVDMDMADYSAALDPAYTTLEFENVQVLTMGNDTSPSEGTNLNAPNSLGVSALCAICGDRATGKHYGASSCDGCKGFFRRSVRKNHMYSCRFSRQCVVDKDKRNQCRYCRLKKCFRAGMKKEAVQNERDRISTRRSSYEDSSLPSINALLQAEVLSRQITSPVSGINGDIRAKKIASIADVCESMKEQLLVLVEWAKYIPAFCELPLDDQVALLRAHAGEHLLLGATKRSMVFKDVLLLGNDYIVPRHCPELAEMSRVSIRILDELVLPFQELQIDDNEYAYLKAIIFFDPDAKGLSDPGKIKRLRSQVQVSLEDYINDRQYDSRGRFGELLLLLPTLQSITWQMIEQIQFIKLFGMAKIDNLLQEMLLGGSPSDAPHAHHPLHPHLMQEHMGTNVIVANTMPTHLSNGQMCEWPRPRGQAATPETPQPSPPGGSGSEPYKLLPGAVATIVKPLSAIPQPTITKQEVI
Summary of the method: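 Multiplexed reporter assay: transfected HepG2, 24 h exposure, total RNA → oligo(dT) RT → PCR → 6-FAM extension → HpaI digest → CE fluorescence. DMSO = negative control.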

[6] = ATG_M_06_TRANS: Attagene TRANS-FACTORIAL HepG2 Assay for M06 Transcription Factor (Internal Marker) (AID 2282983); settings: HepG2 Attagene TRANS M06 internal marker reporter
Summary of the method: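 In this multiplexed HepG2 system, compounds are incubated 24 h with cells carrying GAL4-UAS reporter units. Reporter RNA is amplified and resolved by capillary electrophoresis, and induction is scored against DMSO.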

[7] = molecular target: Transcriptional activator Myb (Homo sapiens) (UniProt P10242); assay: ATG_Myb_CIS: Attagene CIS-FACTORIAL HepG2 Assay for human Myeloblastosis (Myb) Proto-Oncogene Transcription Factor (AID 2282986; active = hit-call score of the fitted dose curve at least 0.9, where 1 is the maximum; inactive = score below 0.9); settings: HepG2 Attagene CIS-FACTORIAL Myb reporter transcription; actives raise or lower the signal
Transcriptional activator Myb (Homo sapiens), sequence (P10242 whole entry, looked up): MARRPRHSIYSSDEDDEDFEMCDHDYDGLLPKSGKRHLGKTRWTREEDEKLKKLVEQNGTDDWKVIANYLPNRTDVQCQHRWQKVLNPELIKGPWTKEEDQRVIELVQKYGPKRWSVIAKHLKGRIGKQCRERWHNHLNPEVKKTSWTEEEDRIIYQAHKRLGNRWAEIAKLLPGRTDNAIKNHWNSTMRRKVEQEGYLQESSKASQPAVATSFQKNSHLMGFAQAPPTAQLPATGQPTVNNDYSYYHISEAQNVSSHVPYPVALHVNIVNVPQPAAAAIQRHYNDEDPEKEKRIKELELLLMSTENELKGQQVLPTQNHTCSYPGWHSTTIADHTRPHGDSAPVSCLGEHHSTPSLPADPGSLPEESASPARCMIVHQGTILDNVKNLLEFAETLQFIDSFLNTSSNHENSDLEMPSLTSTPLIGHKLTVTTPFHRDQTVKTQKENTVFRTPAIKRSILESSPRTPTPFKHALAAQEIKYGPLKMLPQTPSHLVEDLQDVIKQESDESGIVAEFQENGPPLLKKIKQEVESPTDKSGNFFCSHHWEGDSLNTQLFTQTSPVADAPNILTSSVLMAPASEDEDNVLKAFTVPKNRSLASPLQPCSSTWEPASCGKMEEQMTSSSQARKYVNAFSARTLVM
Summary of the method: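 Multiplexed cis-reporter system in HepG2: transient transfection, 24 h treatment, mRNA readout by RT-PCR and capillary electrophoresis. Both increases and decreases are scored versus DMSO negative control.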

[8] = molecular target: Nuclear receptor subfamily 1 group I member 3 (Homo sapiens) (UniProt Q14994); assay: ATG_CAR_TRANS: Attagene TRANS-FACTORIAL HepG2 Assay for human Constitutive Androstane Receptor (CAR) (AID 2282969); settings: HepG2 Attagene TRANS-FACTORIAL CAR reporter;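 also: activators raise reporter mRNA above DMSO so AC50 marks induction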
Nuclear receptor subfamily 1 group I member 3 (Homo sapiens), sequence (Q14994 whole entry, looked up, the tested form may be a part): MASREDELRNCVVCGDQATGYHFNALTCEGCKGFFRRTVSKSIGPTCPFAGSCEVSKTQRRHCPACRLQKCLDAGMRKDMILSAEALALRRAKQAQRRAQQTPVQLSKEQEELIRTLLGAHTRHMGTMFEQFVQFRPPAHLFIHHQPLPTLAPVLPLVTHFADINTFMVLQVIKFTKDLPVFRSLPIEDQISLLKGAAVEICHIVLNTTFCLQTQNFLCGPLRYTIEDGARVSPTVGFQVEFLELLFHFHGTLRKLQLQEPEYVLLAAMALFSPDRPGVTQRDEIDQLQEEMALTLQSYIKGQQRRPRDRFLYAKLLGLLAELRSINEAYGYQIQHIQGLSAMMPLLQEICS
Summary of the method: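 Signal is reporter mRNA induction relative to DMSO, measured 24 h after dosing by RT-PCR with fluorescent primer extension and capillary electrophoresis. Human HepG2 liver cells carried transiently transfected chimeric NR-Gal4/GAL4-UAS reporter constructs.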

[9] = ATG_GAL4_TRANS: Attagene TRANS-FACTORIAL HepG2 Assay for GAL4 (Internal Marker) (AID 2282976); settings: HepG2 Attagene TRANS GAL4 internal marker reporter
Summary of the method: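 HepG2 cells transiently transfected with multiplexed GAL4-UAS reporter constructs were dosed for 24 h. Reporter mRNA was measured by RT-PCR, 6-FAM primer extension, HpaI digestion and capillary electrophoresis, and gain of signal was fitted relative to DMSO.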

[10] = ATG_M_32_TRANS: Attagene TRANS-FACTORIAL HepG2 Assay for M32 Transcription Factor (Internal Marker) (AID 2282984); settings: HepG2 Attagene TRANS M32 internal marker reporter;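 also: transcript level of a background control reporter unit measured by RT-PCR and capillary electrophoresis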
Summary of the method: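 Cell-based TRANS-format assay in HepG2: exogenous chimeric GAL4 reporter units transiently expressed, compounds applied 24 h. Reporter mRNA detected by RT-PCR plus capillary electrophoresis; this readout is an internal background marker.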

[11] = molecular target: Nuclear receptor subfamily 4 group A member 2 (Homo sapiens) (UniProt P43354); assay: ATG_NURR1_TRANS: Attagene TRANS-FACTORIAL HepG2 Assay for human Nuclear Receptor Related Protein 1 (NURR1) (AID 2282985); settings: HepG2 Attagene TRANS reporter, mRNA readout
Nuclear receptor subfamily 4 group A member 2 (Homo sapiens), sequence (P43354 whole entry, looked up, the tested form may be a part): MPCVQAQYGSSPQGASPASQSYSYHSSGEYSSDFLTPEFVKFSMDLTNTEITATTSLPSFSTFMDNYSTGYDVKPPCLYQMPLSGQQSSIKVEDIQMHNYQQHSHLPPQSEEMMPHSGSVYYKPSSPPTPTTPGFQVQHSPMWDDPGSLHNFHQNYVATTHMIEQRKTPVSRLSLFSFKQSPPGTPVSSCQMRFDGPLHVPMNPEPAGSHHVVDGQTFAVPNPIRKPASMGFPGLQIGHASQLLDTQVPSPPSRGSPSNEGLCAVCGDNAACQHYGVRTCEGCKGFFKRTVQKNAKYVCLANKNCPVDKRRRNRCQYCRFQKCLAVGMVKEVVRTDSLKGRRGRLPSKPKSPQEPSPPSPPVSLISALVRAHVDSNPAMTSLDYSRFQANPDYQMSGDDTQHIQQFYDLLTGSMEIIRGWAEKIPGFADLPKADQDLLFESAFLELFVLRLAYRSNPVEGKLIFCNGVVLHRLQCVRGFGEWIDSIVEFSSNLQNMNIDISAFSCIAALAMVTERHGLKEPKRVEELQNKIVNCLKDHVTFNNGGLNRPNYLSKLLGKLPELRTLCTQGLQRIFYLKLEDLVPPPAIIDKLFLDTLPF
Summary of the method: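 Measures transcriptional activation by an exogenous NR-Gal4 chimera in transfected HepG2 liver cells. After 24 h, reporter RNA is reverse-transcribed, amplified and resolved by capillary electrophoresis; DMSO defines baseline.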

[12] = molecular target: Estrogen receptor (Homo sapiens) (UniProt P03372); assay: ATG_ERa_TRANS: Attagene TRANS-FACTORIAL HepG2 Assay for human Estrogen Receptor alpha (ERa) (AID 2282970); settings: HepG2 Attagene TRANS ERa GAL4 reporter, mRNA
Estrogen receptor (Homo sapiens), sequence (P03372 whole entry, looked up, the tested form may be a part): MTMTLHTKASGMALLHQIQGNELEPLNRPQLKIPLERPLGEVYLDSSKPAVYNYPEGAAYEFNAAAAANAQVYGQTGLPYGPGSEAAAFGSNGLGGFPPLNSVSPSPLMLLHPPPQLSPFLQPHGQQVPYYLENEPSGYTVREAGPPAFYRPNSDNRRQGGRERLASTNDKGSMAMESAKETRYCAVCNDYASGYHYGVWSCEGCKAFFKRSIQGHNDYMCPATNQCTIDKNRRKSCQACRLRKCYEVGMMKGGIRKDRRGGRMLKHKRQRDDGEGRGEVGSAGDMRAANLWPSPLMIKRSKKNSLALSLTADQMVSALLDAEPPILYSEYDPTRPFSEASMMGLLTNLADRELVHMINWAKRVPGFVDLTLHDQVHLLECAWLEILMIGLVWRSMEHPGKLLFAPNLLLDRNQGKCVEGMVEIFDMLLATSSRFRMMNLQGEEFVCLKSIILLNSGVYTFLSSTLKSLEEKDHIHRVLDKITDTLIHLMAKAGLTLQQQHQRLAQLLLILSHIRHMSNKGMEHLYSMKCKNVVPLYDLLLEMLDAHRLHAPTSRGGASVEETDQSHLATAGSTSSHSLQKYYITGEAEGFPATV
Summary of the method: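 One of 30 multiplexed endpoints from a HepG2 TRANS system, this one reports ERa-Gal4-driven reporter mRNA. Transcripts were quantified 24 hours post-dosing by fluorescent RT-PCR and capillary electrophoresis, with activity scored as induction over DMSO.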

[13] = molecular target: Steroid hormone receptor ERR1 (Homo sapiens) (UniProt P11474); assay: ATG_ERRa_TRANS: Attagene TRANS-FACTORIAL HepG2 Assay for human Estrogen-Related Receptor alpha (ERRa) (AID 2282971); settings: HepG2 Attagene TRANS reporter, ERRa transactivation
Summary of the method: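 HepG2 cells transiently transfected with multiplexed GAL4-UAS reporter units reading chimeric ERRa-Gal4 activity; 24 h compound exposure. Reporter mRNA measured by RT-PCR, 6-FAM labelling, HpaI digest and capillary electrophoresis; gain of signal fitted versus DMSO baseline.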

[14] = molecular target: Bile acid receptor (Homo sapiens) (UniProt Q96RI1); assay: ATG_FXR_TRANS: Attagene TRANS-FACTORIAL HepG2 Assay for Farnesoid X Receptor (FXR) (AID 2282979); settings: HepG2 Attagene TRANS FXR-GAL4 reporter transcription;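 also: hits raise reporter mRNA above DMSO so AC50 marks FXR activation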
Summary of the method: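 HepG2 cells transiently transfected with reporter constructs in which a chimeric FXR-GAL4 protein drives a GAL4-UAS reporter; 24 h compound exposure. Reporter mRNA measured by RT-PCR, FAM labelling, HpaI digestion and capillary electrophoresis; gain-of-signal versus DMSO.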

[15] = molecular target: Glucocorticoid receptor (Homo sapiens) (UniProt P04150); assay: ATG_GR_TRANS: Attagene TRANS-FACTORIAL HepG2 Assay for human Glucocorticoid Receptor (GR) (AID 2282978); settings: HepG2 Attagene TRANS GR reporter, mRNA transcription;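 also: activators score as hits since higher reporter transcript over DMSO is fitted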
Glucocorticoid receptor (Homo sapiens), sequence (P04150 whole entry, looked up, the tested form may be a part): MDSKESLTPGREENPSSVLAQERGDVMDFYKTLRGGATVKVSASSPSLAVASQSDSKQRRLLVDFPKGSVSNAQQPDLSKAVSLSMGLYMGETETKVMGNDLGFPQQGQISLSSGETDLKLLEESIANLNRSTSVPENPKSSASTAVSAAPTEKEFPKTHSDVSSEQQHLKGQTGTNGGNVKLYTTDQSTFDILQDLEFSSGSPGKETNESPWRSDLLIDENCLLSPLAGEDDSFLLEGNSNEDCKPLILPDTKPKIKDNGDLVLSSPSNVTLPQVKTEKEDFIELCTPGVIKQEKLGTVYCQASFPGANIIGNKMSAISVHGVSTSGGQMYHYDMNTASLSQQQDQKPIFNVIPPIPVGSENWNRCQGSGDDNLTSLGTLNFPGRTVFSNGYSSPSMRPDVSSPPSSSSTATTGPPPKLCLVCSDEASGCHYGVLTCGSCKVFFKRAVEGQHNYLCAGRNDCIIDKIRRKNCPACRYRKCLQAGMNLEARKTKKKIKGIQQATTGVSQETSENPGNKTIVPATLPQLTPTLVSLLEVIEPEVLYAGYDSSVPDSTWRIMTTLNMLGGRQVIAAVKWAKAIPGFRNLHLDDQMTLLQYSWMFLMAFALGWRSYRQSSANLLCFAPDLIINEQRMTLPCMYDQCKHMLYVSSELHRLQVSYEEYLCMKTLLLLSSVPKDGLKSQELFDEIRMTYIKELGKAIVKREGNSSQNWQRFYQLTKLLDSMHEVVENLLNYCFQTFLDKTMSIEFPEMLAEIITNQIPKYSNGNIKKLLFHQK
Summary of the method: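 HepG2 transient transfection, multiple reporter units, GAL4-UAS under NR-GAL4 chimera control. 24 h treatment. Reporter mRNA by RT-PCR/CE fluorescence, DMSO as negative control.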

[16] = molecular target: Oxysterols receptor LXR-alpha (Homo sapiens) (UniProt Q13133); assay: ATG_LXRa_TRANS: Attagene TRANS-FACTORIAL HepG2 Assay for human Liver X Receptor alpha (LXRa) (AID 2282980); settings: HepG2 Attagene TRANS reporter, LXRa transactivation
Oxysterols receptor LXR-alpha (Homo sapiens), sequence (Q13133 whole entry, looked up, the tested form may be a part): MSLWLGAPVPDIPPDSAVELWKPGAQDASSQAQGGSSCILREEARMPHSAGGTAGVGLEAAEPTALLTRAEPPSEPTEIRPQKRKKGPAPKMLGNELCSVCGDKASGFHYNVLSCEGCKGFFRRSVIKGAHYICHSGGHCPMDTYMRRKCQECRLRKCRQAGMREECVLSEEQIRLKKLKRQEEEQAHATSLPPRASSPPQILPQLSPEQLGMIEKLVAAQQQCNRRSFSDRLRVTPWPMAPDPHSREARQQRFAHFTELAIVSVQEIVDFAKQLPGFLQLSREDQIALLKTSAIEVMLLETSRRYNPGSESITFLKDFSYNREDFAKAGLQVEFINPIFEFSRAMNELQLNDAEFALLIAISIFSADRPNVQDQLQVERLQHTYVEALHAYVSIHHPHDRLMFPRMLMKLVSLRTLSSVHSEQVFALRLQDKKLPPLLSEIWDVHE
Summary of the method: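 HepG2 cells were transiently transfected with multiplexed reporter units driven by chimeric LXRa–GAL4 fusion proteins, then dosed for 24 h. Reporter mRNA was quantified by RT-PCR, fluorescent labelling and capillary electrophoresis; gain of signal fitted against DMSO baseline.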

[17] = molecular target: Oxysterols receptor LXR-beta (Homo sapiens) (UniProt P55055); assay: ATG_LXRb_TRANS: Attagene TRANS-FACTORIAL HepG2 Assay for human Liver X Receptor beta (LXRb) (AID 2282981); settings: HepG2 Attagene TRANS GAL4-LXRb reporter, mRNA
Oxysterols receptor LXR-beta (Homo sapiens), sequence (P55055 whole entry, looked up, the tested form may be a part): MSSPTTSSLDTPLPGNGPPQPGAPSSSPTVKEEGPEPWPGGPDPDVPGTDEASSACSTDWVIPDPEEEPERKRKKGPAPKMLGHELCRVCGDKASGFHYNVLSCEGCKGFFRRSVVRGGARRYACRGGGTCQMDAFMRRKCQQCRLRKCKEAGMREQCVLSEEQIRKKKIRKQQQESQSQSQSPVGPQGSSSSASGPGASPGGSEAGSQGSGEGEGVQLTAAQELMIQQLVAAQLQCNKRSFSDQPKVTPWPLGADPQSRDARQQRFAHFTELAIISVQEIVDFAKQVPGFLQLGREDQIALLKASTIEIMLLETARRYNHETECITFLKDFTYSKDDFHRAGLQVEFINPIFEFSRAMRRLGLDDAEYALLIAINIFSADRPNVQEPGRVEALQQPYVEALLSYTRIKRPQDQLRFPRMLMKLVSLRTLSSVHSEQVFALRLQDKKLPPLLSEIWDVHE
Summary of the method: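 After 24 h of chemical treatment, transfected HepG2 cells yield total RNA; reporter cDNA is PCR-amplified, FAM-labelled, HpaI-cut and run on capillary electrophoresis. Signal reflects chimeric LXRb-Gal4 activity on GAL4-UAS reporters.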

[18] = molecular target: Estrogen-related receptor gamma (Homo sapiens) (UniProt P62508); assay: ATG_ERRg_TRANS: Attagene TRANS-FACTORIAL HepG2 Assay for human Estrogen-Related Receptor gamma (ERRg) (AID 2282977); settings: HepG2 Attagene TRANS reporter, ERRg transactivation;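 also: hits increase reporter signal over DMSO so potencies reflect activators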
Summary of the method: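 Exogenous NR-Gal4 chimera activity was assessed in HepG2 cells bearing transfected GAL4-UAS reporters. After 24 h dosing, total RNA underwent RT-PCR, fluorescent primer extension and HpaI digestion before capillary electrophoresis, with gain of signal scored against DMSO.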

[19] = ATG_VDRE_CIS: Attagene CIS-FACTORIAL HepG2 Assay for human Vitamin D Receptor Element (VDRE) (AID 2282968; active = hit-call score of the fitted dose curve at least 0.9, where 1 is the maximum; inactive = score below 0.9); settings: HepG2 VDRE cis-reporter transcription, actives raise or lower the signal
Summary of the method: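 Measures endogenous factor activity through cis-element-driven reporter transcripts in transiently transfected HepG2. Cells are treated 24 h; reporter mRNA is quantified by RT-PCR and capillary electrophoresis; fitting is bidirectional.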

Measured: AC50

CNCc1cc(F)ccc1Oc1ccc(Cl)c(Cl)c1
inactive: [1] | [2] | [3] | [4] | [5] | [6] | [7]

Cc1cccc([N+](=O)[O-])c1C
inactive: [1] | [2] | [8] | [3] | [9] | [6] | [10] | [11]

CCc1c(C(=O)NN2CCCCC2)nn(-c2ccc(Cl)cc2Cl)c1-c1ccc(Br)cc1
inactive: [2] | [12] | [13] | [3] | [4] | [14] | [10] | [11] | [7]
active: [1] 3.53 µM

CC1(C)NC(=O)NC1=O
active: [12] 26.3 µM
not listed: [7] | [9] | [14] | [18] | [19]
inactive: all other assays above

CC(C)(C)c1cc(O)c(C(C)(C)C)cc1O
active: [1] 8.01 µM | [3] 37.6 µM
not listed: [5] | [8] | [13] | [14] | [18] | [19]
inactive: all other assays above

CNC(=O)[C@H]1O[C@@H](n2cnc3c(NCc4cc(Cl)ccc4OCc4cc(C)no4)ncnc32)[C@H](O)[C@@H]1N
inactive: [1] | [2] | [3] | [9] | [16] | [6] | [7]

CCOc1ccc2c(c1)C(C)=CC(C)(C)N2
active: [1] 58.1 µM | [3] 155 µM | [16] 38.2 µM | [11] 124 µM
inactive: [2] | [8] | [4] | [18] | [17] | [5] | [10]

CC1=C(/C=C/C(C)=C/C=C/C(C)=C/CO)C(C)(C)CCC1
active: [1] 25.9 µM | [12] 4.28 µM | [11] 2.86 µM
inactive: [2] | [3] | [9] | [17] | [6] | [10] | [7]

Clc1cc(Cl)c(Cl)cc1Cl
inactive: [1] | [2] | [3] | [18] | [15] | [5] | [6] | [11] | [7]

CCCCCCCCCCO
inactive: [2] | [19] | [5] | [6] | [7]
active: [1] 166 µM | [3] 160 µM

Cc1oc(-c2ccccc2)nc1CCOc1cccc2c1ccn2CCC(=O)O
inactive: [1] | [2] | [19] | [3] | [4] | [15] | [17] | [10] | [11] | [7]

Cc1cc(=O)[nH]c(=S)[nH]1
inactive: [1] | [2] | [3] | [14] | [5] | [6] | [11]
